# Data from PubChem BioAssay AID2314 (National Center for Advancing Translational Sciences (NCATS), 2010).
# In all, about 300,000 compounds went through this assay and about 37,000 (12%) were called active. For the sample, actives were picked, then their nearest neighbours and some compounds at random. Unmarked numbers belong to inactive results. No stated cut-off is given here; in the data, active means max response mostly above about 13% (no sharp cut-off); inactive means mostly below about 14%.
# Test: Cycloheximide Counterscreen for Small Molecule Inhibitors of Shiga Toxin; further: read at 38.3 µM for the half of the compounds with a filed dose; 0% is about no effect
# Details: cell reporter, cycloheximide protein synthesis inhibition counterscreen; active compounds read high
row,Structure (SMILES),max response
1,CC(=O)c1c(C)oc2ccc(NS(=O)(=O)c3ccc(C(=O)O)cc3)cc12,-0.66%
2,Cc1ccc(-c2cc(C(=O)Nc3nn[nH]n3)c3ccccc3n2)c(C)c1,-3.28%
3,CC(C)(C)SCCSC1=CC(=O)CC(c2ccccc2)C1 (stereo not drawn),48.7% (active)
4,NNC(=O)CSc1nnc(-c2ccccc2)n1-c1ccccc1,-4.61%
5,CSc1ncc(Cl)c(C(=O)Nc2cc(C)ccc2C)n1,7.29%
6,CN1CCN(C(=O)CCc2nc(-c3ccc(Cl)cc3)no2)CC1,7.26%
7,COc1cc(/C=C(\C#N)c2nc3ccccc3[nH]2)ccc1O,43.6% (active)
8,NC(=O)CSc1nnc(NC(=O)c2ccc(Br)o2)s1,27.9%
9,Cc1cnc(C(=O)N2CCCC(N3CCN(c4ccccc4F)CC3)C2)cn1 (stereo not drawn),7.17%
10,O=c1c(-c2ccccc2)coc2c(CN3CCOCC3)c(O)ccc12,5.61%
11,O=C(OCC#CCSc1nnc(-c2ccncc2)o1)c1sc2ccccc2c1Cl,-4.75%
12,COC(=O)c1ccc(N2CCOCC2)c(NC(=O)c2ccc(Br)o2)c1,-2.23%
13,CC(=O)c1ccc(N2CCN(CC(O)c3ccccc3)CC2)cc1 (stereo not drawn),5.47%
14,O=S(=O)(NCc1ccc(Cl)cc1Cl)c1cccs1,14.3% (active)
15,COc1ccc2[nH]cc(/C=C(/C#N)S(=O)(=O)c3ccccc3)c2c1,-3.42%
16,Cc1ccc(CNC(=O)C2(C(F)(F)F)C/C(=C\CCO)CCCO2)o1 (stereo not drawn),7.26%
17,COc1cc(C(=O)OCc2ccc([N+](=O)[O-])cc2)cc(OC)c1OC,-1.24%
18,CCN(CC)S(=O)(=O)c1ccc(N2CCOCC2)c(NC(=O)C2CSC3(C)CCC(=O)N23)c1 (stereo not drawn),10.5%
19,O=C(O)/C=C/c1cn(-c2ccccc2)nc1-c1cccs1,20.8% (active)
20,CC(=NCc1ccco1)c1c(C(F)(F)F)[nH]n(-c2nc3ccccc3s2)c1=O,48.5% (active)
21,CSc1ccccc1C(=O)Nc1cccc(C(C)=O)c1,11.9%
22,CCOc1cc(-c2noc(CCC(=O)N3CCOCC3)n2)ccc1OC,-0.629%
23,CC(=O)Oc1ccc2c(=O)oc(-c3ccc([N+](=O)[O-])cc3)nc2c1,1.51%
24,COc1cccc(-c2nc(CS(=O)(=O)CC(=O)NCCc3ccc(OC)c(OC)c3)c(C)o2)c1,16%
25,Cc1cc(NC(=O)CSc2nc3ccccc3n2CC(C)C)no1,16.2%
26,COc1ccccc1NC(=O)CSc1nnc(CNC(=O)c2ccccc2F)o1,1.71%
27,C=C(C)CNC(=S)Nc1ccc(S(=O)(=O)Nc2cnc3ccccc3n2)cc1,-1.53%
28,COc1ccc(/C=C(\NC(=O)c2ccc(OC)c(OC)c2)C(=O)NCCc2c[nH]c3ccccc23)cc1,-2.44%
